Assay results: PubChem BioAssay (NCATS)
Inconclusive results are not listed. Entries that show only a call come without a potency. The source made the active and inactive calls. Unless noted, calls come from the whole dose curve.

Tests used:
[1] = molecular target: Retinoic acid receptor RXR-alpha (Homo sapiens) (UniProt P19793); assay: qHTS assay for small molecule agonists of retinoid X receptor alpha signaling (AID 588544)
[2] = molecular target: Thyroid hormone receptor beta (Homo sapiens) (UniProt P10828); assay: qHTS assay for small molecule agonists of thyroid hormone receptor beta signaling (AID 588545)
Chain of Thyroid hormone receptor beta (Homo sapiens) (P10828 whole entry, looked up): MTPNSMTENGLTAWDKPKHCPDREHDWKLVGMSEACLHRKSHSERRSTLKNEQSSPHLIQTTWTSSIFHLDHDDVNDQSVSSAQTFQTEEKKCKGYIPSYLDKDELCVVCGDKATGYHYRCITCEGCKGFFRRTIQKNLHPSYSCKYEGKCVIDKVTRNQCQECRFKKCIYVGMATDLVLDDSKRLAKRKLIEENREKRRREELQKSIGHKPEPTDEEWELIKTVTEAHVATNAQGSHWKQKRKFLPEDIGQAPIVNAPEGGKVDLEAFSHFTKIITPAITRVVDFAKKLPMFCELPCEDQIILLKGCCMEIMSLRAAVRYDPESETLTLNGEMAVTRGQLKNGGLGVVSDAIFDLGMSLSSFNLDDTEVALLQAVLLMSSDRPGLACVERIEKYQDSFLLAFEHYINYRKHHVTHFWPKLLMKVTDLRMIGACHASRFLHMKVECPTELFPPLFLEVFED
Summary of the method: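 Beta-lactamase reporter activity under TR response element control is measured in HEK 293 cells after 18 hrs compound exposure. Signal is ratiometric CCF4 fluorescence, 460/530 nm.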

[3] = qHTS assay for small molecule antagonists of retinoid X receptor alpha signaling (AID 588546; active = well fitted inhibition curve with a large enough effect in the signal ratio, with a control signal flat, not every such curve was filed as active; the % refers to the signal ratio;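 note: cells stimulated with 9-cis-retinoic acid as agonist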); conditions: HEK293T RXRa-UAS-bla, beta-lactamase ratio, antagonist mode; measured here: W530 green channel, cytotoxicity proxy
Summary of the method: (§1)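 Beta-lactamase reporter inhibition, read as CCF4 fluorescence ratio (ex 405, em 460/530 nm) after 2 h at RT. HEK293T UAS-bla cells, 2500/well, were stimulated with 9-cis-RA at 500 or 100 nM final alongside test compound for 18 h at 37 C.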

[4] = molecular target: Retinoic acid receptor RXR-alpha (Homo sapiens) (UniProt P19793); assay: as above; conditions: HEK293T RXRa-UAS-bla, beta-lactamase ratio, antagonist mode
Summary of the method: as §1

[5] = molecular target: Thyroid hormone receptor beta (Homo sapiens) (UniProt P10828); assay: qHTS assay for small molecule antagonists of thyroid hormone receptor beta signaling (AID 588547; active = well fitted inhibition curve with a large enough effect in the signal ratio, with a control signal flat, not every such curve was filed as active; the % refers to the signal ratio;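 note: cells stimulated with 0.4 nM T3 agonist during compound exposure; series mostly up to about 77 µM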); conditions: TR-UAS-bla HEK293, beta-lactamase ratio, antagonist mode, 18 h
Summary of the method: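 TR-UAS-bla GripTite HEK293 cells in 2% charcoal/dextran FBS medium; compounds 0.59 nM to 92 uM with T3 at 0.4nM final, 18 h at 37 C. Beta-lactamase read by CCF4 fluorescence (460/530 nm); Hill fits gave IC50 and efficacy.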

[6] = molecular target: Voltage-gated inwardly rectifying potassium channel KCNH2 (Homo sapiens) (UniProt Q12809); assay: qHTS Assay for Small Molecule Inhibitors of the Human hERG Channel Activity (AID 588834; active = well fitted curve in the direction sought with a large enough effect; an effect the other way counts as inactive or inconclusive;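 note: top concentration of the series differs between compounds; lower thallium flux fluorescence means stronger hERG block; nearly all actives have a fitted effect of over 50% in size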)
Chain of Voltage-gated inwardly rectifying potassium channel KCNH2 (Homo sapiens) (Q12809 whole entry, looked up): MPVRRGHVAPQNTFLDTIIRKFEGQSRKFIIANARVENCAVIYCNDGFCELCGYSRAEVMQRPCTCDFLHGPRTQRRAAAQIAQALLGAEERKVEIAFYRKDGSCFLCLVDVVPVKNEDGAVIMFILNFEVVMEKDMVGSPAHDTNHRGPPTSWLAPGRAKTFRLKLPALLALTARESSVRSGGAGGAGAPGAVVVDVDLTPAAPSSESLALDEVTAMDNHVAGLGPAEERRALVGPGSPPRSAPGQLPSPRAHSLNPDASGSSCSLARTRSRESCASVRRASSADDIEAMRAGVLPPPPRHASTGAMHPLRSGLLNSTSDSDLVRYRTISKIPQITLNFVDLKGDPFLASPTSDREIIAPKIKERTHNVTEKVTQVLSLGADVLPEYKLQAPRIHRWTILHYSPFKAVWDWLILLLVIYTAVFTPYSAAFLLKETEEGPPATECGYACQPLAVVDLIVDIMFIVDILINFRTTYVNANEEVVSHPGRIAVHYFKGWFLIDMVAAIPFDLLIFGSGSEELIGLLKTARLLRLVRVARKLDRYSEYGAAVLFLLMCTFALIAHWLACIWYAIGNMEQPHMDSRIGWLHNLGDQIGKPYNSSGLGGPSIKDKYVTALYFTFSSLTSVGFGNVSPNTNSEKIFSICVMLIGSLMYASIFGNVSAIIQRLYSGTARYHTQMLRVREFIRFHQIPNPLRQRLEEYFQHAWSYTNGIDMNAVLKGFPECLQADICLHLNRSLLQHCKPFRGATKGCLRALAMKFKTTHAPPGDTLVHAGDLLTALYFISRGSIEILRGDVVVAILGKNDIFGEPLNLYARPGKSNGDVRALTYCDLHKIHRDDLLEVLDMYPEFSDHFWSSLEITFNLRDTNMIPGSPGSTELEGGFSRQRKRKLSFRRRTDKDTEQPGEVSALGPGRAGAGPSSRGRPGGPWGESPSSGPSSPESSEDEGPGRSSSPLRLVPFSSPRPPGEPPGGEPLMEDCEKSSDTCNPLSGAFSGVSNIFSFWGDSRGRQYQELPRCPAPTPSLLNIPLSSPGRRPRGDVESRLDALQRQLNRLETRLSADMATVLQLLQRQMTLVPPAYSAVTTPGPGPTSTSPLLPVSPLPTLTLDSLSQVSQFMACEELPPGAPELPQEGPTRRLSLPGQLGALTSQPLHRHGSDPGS
Summary of the method: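 Thallium serves as surrogate for K+ influx through BacMam-delivered hERG in U2OS cells. Compounds are added for about 10 minutes after dye loading; stimulation buffer then starts flux, monitored kinetically on FDSS.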

[7] = molecular target: Luciferin 4-monooxygenase (Photinus pyralis) (UniProt P08659); assay: Biochemical firefly luciferase enzyme assay for NPC (AID 624030; active = well fitted curve in the direction sought with a large enough effect; an effect the other way counts as inactive or inconclusive; note: nearly all actives have a fitted effect of over 70% in size; note: potency is the fitted concentration of half-maximal effect)
Chain of Luciferin 4-monooxygenase (Photinus pyralis) (P08659 whole entry, looked up): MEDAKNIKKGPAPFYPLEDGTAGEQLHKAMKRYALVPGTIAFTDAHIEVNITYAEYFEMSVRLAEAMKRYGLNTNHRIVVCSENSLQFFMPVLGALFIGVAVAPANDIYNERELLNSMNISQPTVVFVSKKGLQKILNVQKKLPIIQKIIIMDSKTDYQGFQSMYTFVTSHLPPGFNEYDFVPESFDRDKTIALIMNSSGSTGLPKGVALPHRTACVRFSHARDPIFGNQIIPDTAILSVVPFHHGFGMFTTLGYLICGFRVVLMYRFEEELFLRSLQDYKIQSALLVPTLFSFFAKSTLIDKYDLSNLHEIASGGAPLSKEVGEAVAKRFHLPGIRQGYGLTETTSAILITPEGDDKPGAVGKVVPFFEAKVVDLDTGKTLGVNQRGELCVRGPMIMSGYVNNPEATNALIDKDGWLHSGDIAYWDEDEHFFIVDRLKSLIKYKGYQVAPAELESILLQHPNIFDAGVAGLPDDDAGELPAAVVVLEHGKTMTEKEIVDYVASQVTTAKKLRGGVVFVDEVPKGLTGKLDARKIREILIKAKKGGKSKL
Summary of the method: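 Purified P. pyralis luciferase at 10 nM in 50 mM Tris Acetate (final), luminescence read within 5 minutes of enzyme addition to compounds. Activity normalised to PTC124 versus DMSO; concentration-response curves classed by r2, magnitude and activity.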

[8] = S16 Schwann cell viability assay (CellTiter-Glo assay) (AID 624031; active = well fitted curve in the direction sought with a large enough effect; an effect the other way counts as inactive or inconclusive;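 note: cellular ATP luminescence as a viability measure; series mostly up to about 58 µM; nearly all actives have a fitted effect of over 70% in size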)
Summary of the method: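 Native S16 rat Schwann cells, 500-750 cells/well in DMEM with 10% FBS, dosed with compound after overnight culture and incubated 24h at 37 degree Celsius/5% CO2. Viability by CellTiter-Glo luminescence; % activity normalized to no-cell wells and DMSO-treated cells.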

[9] = S16 Schwann cell PMP22 intronic element firefly luciferase assay (AID 624032; active = well fitted curve in the direction sought with a large enough effect; an effect the other way counts as inactive or inconclusive; note: potency is the fitted concentration of half-maximal effect; nearly all actives have a fitted effect of over 30% in size); conditions: S16 rat Schwann cells, PMP22 element FLuc, 24 h
Summary of the method: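 Rat S16 Schwann cells stably carrying firefly luciferase driven by a PMP22 intronic element, in 10% FBS, treated 24 h at 37 C. ONE-Glo luminescence normalized to PTC124 control and DMSO (0%); curves classed by r2, magnitude and activity.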

[10] = S16 Schwann cell PMP22 intronic element beta-lactamase assay (AID 624044); conditions: S16 rat Schwann cells, PMP22 element beta-lactamase FRET, 24 h; note: potency is the fitted concentration of half-maximal effect; nearly all actives have a fitted effect of over 15% in size
Summary of the method: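 Beta-lactamase reporter under a PMP22 intronic regulatory element in stable S16 rat Schwann cells; 24 h compound exposure. 460 nm blue signal normalized between DMSO (0%) and potassium clavulanate, with 535 nm FRET tracking viability; curves classed by r2 and response.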

Chain of Retinoic acid receptor RXR-alpha (Homo sapiens) (P19793 whole entry, looked up): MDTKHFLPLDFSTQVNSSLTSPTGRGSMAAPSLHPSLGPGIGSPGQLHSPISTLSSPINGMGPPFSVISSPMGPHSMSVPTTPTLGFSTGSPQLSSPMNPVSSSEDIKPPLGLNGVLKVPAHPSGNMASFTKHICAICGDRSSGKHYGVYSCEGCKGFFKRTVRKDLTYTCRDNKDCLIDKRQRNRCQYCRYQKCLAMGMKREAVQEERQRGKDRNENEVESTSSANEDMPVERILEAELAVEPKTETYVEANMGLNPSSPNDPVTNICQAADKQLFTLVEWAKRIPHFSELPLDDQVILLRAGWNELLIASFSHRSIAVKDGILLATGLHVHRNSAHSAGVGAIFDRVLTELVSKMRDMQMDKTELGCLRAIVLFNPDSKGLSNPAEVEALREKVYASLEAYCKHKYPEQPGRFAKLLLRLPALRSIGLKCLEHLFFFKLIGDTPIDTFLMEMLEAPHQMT

SMILES	outcome [1]	outcome [2]	max response [3] [%]	max response [4]	activity change % (negative = inhibition) [5]	outcome [6]	Potency [7]	outcome [8]	Potency [9]	Potency [10]
Nc1ccccc1N	inactive	inactive	1.4	-8.62% (inactive)	-38.2% (inactive)	inactive	2.63 µM (active)			
CC(=O)O[C@@H]1CC(C)=C2[C@H]1[C@H](C)CC[C@H]2/C=C(\C)C(=O)O	inactive	inactive	-4.2	22.1% (inactive)	19.9% (inactive)	inactive				
CC(=O)O[C@H]1C(=O)[C@@]2(C)[C@H]([C@H](OC(=O)c3ccccc3)[C@]3(O)C[C@H](OC(=O)[C@H](O)[C@@H](NC(=O)c4ccccc4)c4ccccc4)C(C)=C1C3(C)C)[C@]1(OC(C)=O)CO[C@@H]1C[C@@H]2O	inactive	inactive			-8.03% (inactive)	inactive	inactive	inactive		
Cc1ccc(N)cc1O	inactive	inactive	-3.5	0.585% (inactive)	-1.32% (inactive)	inactive				
CC[C@]1(O)CC2CN(CCc3c([nH]c4ccccc34)[C@@](C(=O)OC)(c3cc4c(cc3OC)N(C)[C@H]3[C@@](O)(C(=O)OC)[C@H](OC(C)=O)[C@]5(CC)C=CCN6CC[C@]43[C@@H]65)C2)C1 (stereo partly drawn)							inactive		0.721 µM (active)	0.224 µM (active)
